Each structure is given as a SMILES string. Values joined by “and” are separate entries in the source; they are usually repeats but may differ in a detail not shown here. Equal entries are not always repeated. Inconclusive results are not listed. Entries that show only a call come without a potency. The source holds several records for some structures; these can differ, active in one and inactive in another. Active and inactive are the calls of the source. The call rests on the fitted dose curve; in most records, active means well fitted cell-killing curve with a large enough effect in the repeat runs; inconclusive means weak or mixed curves, or effect the other way; inactive means flat fitted curve, though single readings scatter.
Potency means the concentration at half of the fitted maximal effect.

The nature of one assay: qHTS assay to identify small molecule agonists of the androgen receptor (AR) signaling pathway in the presence of an antagonist - cell viability counter screen (AID 1259379). Further: nearly all actives have a fitted effect of over 25% in size. The note with it: MDA-kb2 viability, CellTiter-Fluor, 16 h; series mostly up to 92.4 µM. In a few lines:
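In MDA-kb2 cells (human breast carcinoma, MMTV-luciferase), compounds at 15 concentrations plus 3.0uM nilutamide; 16 hr, 37C, 0% CO2; CellTiter-Fluor fluorescence read for viability.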
On the technique in general: qHTS replaces the single test concentration by a dilution series.
Consider `COP(=S)(OC)Oc1ccc([N+](=O)[O-])c(C)c1`, for which the Potency result is “inactive”. Still for that read-out and setting: as for `O=[N+]([O-])[O-].[Tl+]`, the entry is “inactive”; as for `CC#C[C@]1(O)CC[C@H]2[C@@H]3C[C@H](C)C4=CC(=O)CC[C@]4(C)[C@H]3CC[C@@]21C`, “inactive”; as for `C[C@@H]1CC2=CC(=O)CC[C@@H]2[C@H]2CC[C@@]3(C)[C@@H](CC[C@]3(C)O)[C@@H]21`, “inactive”. Regarding `CCOC(=O)CCN(SN(C)C(=O)Oc1cccc2c1OC(C)(C)C2)C(C)C`, the Potency entry is “inactive”. Turning to `c1csc(-c2ccc(-c3cccs3)s2)c1`, the Potency result was “inactive”. As to `CCCC[N+]1(C)CCCC1` (tested in a mixture with another compound), the Potency entry is “inactive”. Consider `O.O.O.O=C([O-])[C@H]([O-])[C@@H]([O-])C(=O)[O-].O=C([O-])[C@H]([O-])[C@@H]([O-])C(=O)[O-].[K+].[K+].[Sb+3].[Sb+3]`, for which the Potency was 17.3 µM (active). Same read-out and setting: as for `Oc1ccc(Cl)c(Cl)c1`, the entry is “inactive”; as for `O=c1c2ccccc2c(=O)c2c1cc(Cl)c1[nH]c3c([nH]c12)c(Cl)cc1c(=O)c2ccccc2c(=O)c13`, “inactive”.

Consider `CNN`, for which the Potency entry is “inactive”.

Regarding `[Cl-].[Cl-].[Cl-].[Yb+3]`, the Potency entry is “inactive”. The same measure, in the same setting: as for `c1cc[n+]2c(c1)-c1cccc[n+]1CC2`, the entry is “inactive”; as for `CCN(CC)C(=S)S`, “inactive”.

As to `CC(C)[C@@H](Nc1ccc(C(F)(F)F)cc1Cl)C(=O)OC(C#N)c1cccc(Oc2ccccc2)c1` (stereo not given in full), the Potency entry is “inactive”. On to `CCCCn1cc[n+](C)c1` (tested in a mixture with another compound), for which the Potency entry is “inactive”.

Regarding `Cc1ccccc1OP(=O)(Oc1ccccc1C)Oc1ccccc1C`, the Potency entry is “inactive”. For the molecule `CCCCC(CC)COC(=O)c1ccccc1C(=O)OCC(CC)CCCC` (stereo not given), the Potency entry is “inactive”. For the molecule `CSC(C)(C)/C=N/O`, the Potency result was “inactive”. The same measure, in the same setting: as for `Fc1ccc(C(OCCN2CCN(CCCc3ccccc3)CC2)c2ccc(F)cc2)cc1`, the figure is 26.6 µM (active); as for `Oc1cc(Cl)cc(Cl)c1`, “inactive”. In the case of `CC(=O)O.CC(=O)O.CC(=O)O.CC(=O)O.CC(=O)O.CC(=O)O.CC(=O)O.O.O.[Cr].[Cr].[Cr]`, the Potency result is “inactive”. As for `O=C1C[C@@H]2OCC=C3CN4CC[C@]56c7ccccc7N1[C@H]5[C@H]2[C@H]3C[C@H]46`, the Potency entry is “inactive”. The same measure, in the same setting: as for `O=S(=O)(NS(=O)(=O)C(F)(F)F)C(F)(F)F`, the figure is 19.3 µM (active); as for `Cc1cccc(Cc2cnc[nH]2)c1C`, “inactive”; as for `C[C@]12C/C(=C/O)C(=O)C[C@@H]1CC[C@@H]1[C@@H]2CC[C@@]2(C)[C@H]1CC[C@]2(C)O`, 61.7 µM (active) and inactive.

A short description of the next assay: qHTS assay to identify small molecule agonists of the estrogen receptor beta (ER-beta) signaling pathway - cell viability counter screen (AID 1259380). Further: nearly all actives have a fitted effect of over 30% in size. The note with it: ER-beta-bla HEK293T viability, CellTiter-Glo luminescence, 16 h; series mostly up to 92.4 µM. In a few lines: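 Viability of ER-beta-UAS-bla HEK293T cells was determined by CellTiter-Glo luminescence following 16 hr treatment with test compounds at 37C.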
As for `CO/N=C(/C1=NOCCO1)c1ccccc1Oc1ncnc(Oc2ccccc2Cl)c1F`, the Potency is 21.7 µM (active). Same read-out and setting: as for `Clc1ccc(C(c2ccc(Cl)cc2)C(Cl)Cl)cc1`, the figure is 54.5 µM (active); as for `CN1CCc2cc3c(cc2C1O)OCO3` (stereo not given), “inactive”. The same measure, in the same setting: as for `O=[N+]([O-])[O-].[Tl+]`, the figure is 0.346 µM (active); as for `CC1CCCC1`, “inactive”. The same measure, in the same setting: as for `CCOC(=O)CCN(SN(C)C(=O)Oc1cccc2c1OC(C)(C)C2)C(C)C`, the entry is “inactive”. Take `c1csc(-c2ccc(-c3cccs3)s2)c1`: the Potency entry was “inactive”. Still for that read-out and setting: as for `CN1C2CCC(C)(C)C1CC(OC(=O)C(O)(c1cccs1)c1cccs1)C2` (stereo not given), the entry is “inactive”.

On to `CCCC[N+]1(C)CCCC1` (tested in a mixture with another compound), for which the Potency entry was “inactive”. Still for that read-out and setting: as for `O.O.O.O=C([O-])[C@H]([O-])[C@@H]([O-])C(=O)[O-].O=C([O-])[C@H]([O-])[C@@H]([O-])C(=O)[O-].[K+].[K+].[Sb+3].[Sb+3]`, the entry is “inactive”; as for `NC1CCC(CC2CCC(N)CC2)CC1` (stereo not given), “inactive”; as for `CC(=O)[O-].CC(=O)[O-].[Co+2]`, “inactive”.

Take `O=c1c2ccccc2c(=O)c2c1cc(Cl)c1[nH]c3c([nH]c12)c(Cl)cc1c(=O)c2ccccc2c(=O)c13`: the Potency entry is “inactive”. Still for that read-out and setting: as for `CNN`, the entry is “inactive”; as for `c1cc[n+]2c(c1)-c1cccc[n+]1CC2`, “inactive”; as for `CCN(CC)C(=S)S`, 6.08 µM (active) and 9.69 µM (active). For `ClC1=C(Cl)[C@]2(Cl)[C@H]3[C@H]([C@@H]4C=C[C@H]3C4)[C@@]1(Cl)C2(Cl)Cl`, the Potency was 61.1 µM (active). On to `CC(C)[C@@H](Nc1ccc(C(F)(F)F)cc1Cl)C(=O)OC(C#N)c1cccc(Oc2ccccc2)c1` (stereo not given in full), for which the Potency entry was “inactive”. Turning to `CCCCn1cc[n+](C)c1` (tested in a mixture with another compound), the Potency entry is “inactive”. Still for that read-out and setting: as for `Oc1cc(Cl)cc(Cl)c1`, the entry is “inactive”; as for `CC(=O)O.CC(=O)O.CC(=O)O.CC(=O)O.CC(=O)O.CC(=O)O.CC(=O)O.O.O.[Cr].[Cr].[Cr]`, “inactive”. For `O=C1C[C@@H]2OCC=C3CN4CC[C@]56c7ccccc7N1[C@H]5[C@H]2[C@H]3C[C@H]46`, the Potency result is “inactive”. Still for that read-out and setting: as for `Cc1cccc(Cc2cnc[nH]2)c1C`, the entry is “inactive”.

With `C[C@]12C/C(=C/O)C(=O)C[C@@H]1CC[C@@H]1[C@@H]2CC[C@@]2(C)[C@H]1CC[C@]2(C)O`, the Potency is 49 µM (active) and 26.6 µM (active).
